Drawing on PubChem BioAssay, this text covers composite z-score, composite Z-score and z-score for five molecules.

The target in one assay is Albumin (Bos taurus) (UniProt P02769). The assay is described as follows: bovine serum albumin binders on microarray, profiling panel, artefact control for SMM control protein annotation, biochemical, small-molecule microarray, Alexa647 label, 635/667 nm fluorescence (AID 1118).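 Note: score merges 667 nm emission intensity and signal-to-noise per printed compound spot.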 As to conditions: BSA-A647 binding, fluorescence 635 nm, higher = more signal.
Sequence of Albumin (Bos taurus) (P02769 whole entry, looked up): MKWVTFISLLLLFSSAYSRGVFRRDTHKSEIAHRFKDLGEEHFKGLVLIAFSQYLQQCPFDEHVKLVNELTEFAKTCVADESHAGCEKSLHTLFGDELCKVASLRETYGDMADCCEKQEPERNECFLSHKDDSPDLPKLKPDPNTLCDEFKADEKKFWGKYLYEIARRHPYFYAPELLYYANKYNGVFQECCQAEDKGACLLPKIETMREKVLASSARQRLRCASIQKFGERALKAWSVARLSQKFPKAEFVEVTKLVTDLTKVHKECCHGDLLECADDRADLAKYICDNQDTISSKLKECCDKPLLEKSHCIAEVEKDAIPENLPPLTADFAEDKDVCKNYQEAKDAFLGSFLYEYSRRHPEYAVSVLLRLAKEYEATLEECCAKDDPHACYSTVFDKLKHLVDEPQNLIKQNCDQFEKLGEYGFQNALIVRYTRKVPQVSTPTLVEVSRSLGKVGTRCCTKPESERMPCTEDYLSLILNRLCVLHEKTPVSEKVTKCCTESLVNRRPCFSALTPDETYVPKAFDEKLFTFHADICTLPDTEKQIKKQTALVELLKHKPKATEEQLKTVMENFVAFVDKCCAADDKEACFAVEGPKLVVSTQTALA
Assay [1] is described as follows: small-molecule microarray binders of probe aXIP, primary screen, biochemical, NeuroSMM set, 635/667 nm fluorescence (AID 1119).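 Note: probe is the protein aXip251-270 applied at 1 µg/mL to compound-printed slides; binding of probe to printed compounds measured as 667 nm fluorescence plus signal to noise.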 As to conditions: higher = more signal, called active from +8 up or from −8 down.
A short description of assay [2]: small-molecule binders of probe aNOTCH3, primary screen, biochemical, small-molecule microarray, 635/667 nm fluorescence (AID 1120).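 Note: probe is a biotin-tagged antibody raised against NOTCH3 rather than NOTCH3 protein; score merges spot fluorescence near 667 nm with spot signal to noise.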 As to conditions: higher = more signal.
Assay [3] is described as follows: small-molecule binders of probe aNOTCH2, primary screen, biochemical, small-molecule microarray, 635/667 nm fluorescence (AID 1121).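 Note: score merges feature fluorescence read at 667 nm with its signal to noise.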 Particulars: higher = more signal.
The target in assay [4] is Carbonic anhydrase 2 (Homo sapiens) (UniProt P00918). The assay is described as follows: CAII small-molecule binders, profiling panel, biochemical, small-molecule microarray, Alexa647-labelled CAII (AID 1122). As to conditions: CAII-A647 binding fluorescence, higher = more signal.
Assay [5] is described as follows: COS7 lysate on small-molecule microarray, probe aHis, 635 nm (AID 1123).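 Note: z-score combines 667nm fluorescence intensity with signal-to-noise per printed compound spot.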 As to conditions: COS7 cell lysate, fluorescence, higher = more signal.
Assay [6] is described as follows: compound binding in COS7 lysate, probe aLAP1, primary screen, cell lysate, small-molecule microarray (AID 1124).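 Note: lysate comes from COS7 cells expressing LAP1 and is applied at 0.3 µg/mL; score merges spot fluorescence near 667 nm with signal-to-noise over triplicate slides.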 Particulars: probe aLAP1, fluorescence, higher = more signal.
The subject of the next assay is Sam68 (KHDRBS1). Kind of assay: Sam68 small-molecule binders, primary screen, biochemical, small-molecule microarray, 635 nm fluorescence (AID 1125).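 Note: score merges 667 nm channel intensity with signal to noise over triplicate slides.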 Particulars: small-molecule microarray binding, higher = more signal.
Assay [7] has as its system Chordin-like protein 2 (CHRDL2). The assay is described as follows: CHRDL2 small-molecule binders, primary screen, biochemical, small-molecule microarray, 635 nm fluorescence (AID 1126).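 Note: printed compound slides probed with Chrdl2 protein at 4 µg/mL for 1 h at 4 C; score merges 667 nm emission intensity with signal to noise over three replicate slides.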 As to conditions: small-molecule microarray binding, fluorescence 635 nm; higher = more signal.
Assay [8] deals with Concanavalin-A (Canavalia ensiformis) (UniProt P02866). Kind of assay: ConA small-molecule binders, primary screen, artefact control for SMM control protein annotation, biochemical, small-molecule microarray, Alexa647 label, 635 nm (AID 1127).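 Note: z combines 667 nm emission intensity with signal-to-noise across three replicate slides.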 Particulars: ConA-A647 binding fluorescence, higher = more signal.
Sequence of Concanavalin-A (Canavalia ensiformis) (P02866 whole entry, looked up): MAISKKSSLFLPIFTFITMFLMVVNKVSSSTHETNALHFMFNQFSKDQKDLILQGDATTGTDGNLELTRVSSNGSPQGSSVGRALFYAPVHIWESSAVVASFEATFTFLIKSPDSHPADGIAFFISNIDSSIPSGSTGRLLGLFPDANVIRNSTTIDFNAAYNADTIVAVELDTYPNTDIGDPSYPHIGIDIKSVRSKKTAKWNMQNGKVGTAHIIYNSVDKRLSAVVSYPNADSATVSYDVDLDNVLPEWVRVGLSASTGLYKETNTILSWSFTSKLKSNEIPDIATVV
The nature of assay [9]: anti-His antibody binders, primary screen, artefact control for SMM control protein annotation, biochemical, small-molecule microarray, 635 nm fluorescence (AID 1128).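 Note: score merges feature fluorescence with signal-to-noise for each printed compound spot.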 Particulars: anti-His Alexa647 antibody binding, higher = more signal.
Assay [10] relates to Human papillomavirus type 1a E7 protein (residues 1-88). Kind of assay: HPV1a E7 small-molecule binders, primary screen, biochemical, small-molecule microarray, residues 1-88, 635 nm (AID 1129). As to conditions: small-molecule microarray binding, fluorescence 635 nm; higher = more signal.
For assay [11], the target named is Focal adhesion kinase 1 (Homo sapiens) (UniProt Q05397). The assay is described as follows: small-molecule microarray binders of FAK, primary screen, biochemical, 635/667 nm fluorescence, BSA, DTT (AID 1130).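 Note: composite of spot emission at 667 nm and signal to noise over triplicate slides.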 As to conditions: PTK2 binding, 635 nm fluorescence, higher = more signal.
Sequence of Focal adhesion kinase 1 (Homo sapiens) (Q05397 whole entry, looked up): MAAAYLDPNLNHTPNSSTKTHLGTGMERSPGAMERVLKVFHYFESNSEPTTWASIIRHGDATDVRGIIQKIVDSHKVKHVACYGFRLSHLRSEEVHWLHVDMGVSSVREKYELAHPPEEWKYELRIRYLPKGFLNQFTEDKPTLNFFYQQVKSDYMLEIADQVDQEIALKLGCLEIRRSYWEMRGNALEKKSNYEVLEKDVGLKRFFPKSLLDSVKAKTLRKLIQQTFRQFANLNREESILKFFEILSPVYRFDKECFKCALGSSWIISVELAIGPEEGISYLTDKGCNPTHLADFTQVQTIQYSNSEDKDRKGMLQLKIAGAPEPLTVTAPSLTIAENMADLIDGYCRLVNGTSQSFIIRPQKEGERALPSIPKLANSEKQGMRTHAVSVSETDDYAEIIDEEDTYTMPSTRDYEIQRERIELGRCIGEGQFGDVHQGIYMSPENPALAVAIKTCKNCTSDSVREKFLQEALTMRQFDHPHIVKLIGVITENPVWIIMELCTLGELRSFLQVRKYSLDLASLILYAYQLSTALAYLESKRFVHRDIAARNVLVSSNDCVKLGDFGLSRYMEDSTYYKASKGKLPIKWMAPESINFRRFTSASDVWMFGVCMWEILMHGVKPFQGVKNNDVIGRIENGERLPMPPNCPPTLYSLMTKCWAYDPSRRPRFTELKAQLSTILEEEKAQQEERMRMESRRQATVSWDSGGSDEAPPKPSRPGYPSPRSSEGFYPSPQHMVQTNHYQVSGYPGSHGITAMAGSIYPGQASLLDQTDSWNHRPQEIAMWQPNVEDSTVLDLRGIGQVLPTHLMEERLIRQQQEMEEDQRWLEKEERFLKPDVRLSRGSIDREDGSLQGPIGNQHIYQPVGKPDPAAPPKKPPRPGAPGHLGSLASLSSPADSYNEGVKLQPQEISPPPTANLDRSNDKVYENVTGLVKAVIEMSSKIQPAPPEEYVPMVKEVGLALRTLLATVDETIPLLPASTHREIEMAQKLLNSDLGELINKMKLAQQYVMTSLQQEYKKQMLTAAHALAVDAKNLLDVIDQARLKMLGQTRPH
For assay [12], the system named is Fibrinogen (Alexa647-labelled). The assay is described as follows: fibrinogen binders on compound microarrays, profiling panel, artefact control for SMM control-protein annotation, biochemical, small-molecule microarray, 635/667 nm fluorescence (AID 1131).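 Note: z-score merges 667 nm fluorescence with per-spot signal-to-noise over triplicate slides.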 As to conditions: fibrinogen-A647 binding fluorescence, higher = more signal.
The target of assay [13] is Follistatin (Homo sapiens) (UniProt P19883). The assay is described as follows: follistatin binders on small-molecule microarrays, primary screen, biochemical, small-molecule microarray, 635/667 nm fluorescence (AID 1132). As to conditions: FST binding, 635 nm fluorescence, higher = more signal.
Sequence of Follistatin (Homo sapiens) (P19883 whole entry, looked up): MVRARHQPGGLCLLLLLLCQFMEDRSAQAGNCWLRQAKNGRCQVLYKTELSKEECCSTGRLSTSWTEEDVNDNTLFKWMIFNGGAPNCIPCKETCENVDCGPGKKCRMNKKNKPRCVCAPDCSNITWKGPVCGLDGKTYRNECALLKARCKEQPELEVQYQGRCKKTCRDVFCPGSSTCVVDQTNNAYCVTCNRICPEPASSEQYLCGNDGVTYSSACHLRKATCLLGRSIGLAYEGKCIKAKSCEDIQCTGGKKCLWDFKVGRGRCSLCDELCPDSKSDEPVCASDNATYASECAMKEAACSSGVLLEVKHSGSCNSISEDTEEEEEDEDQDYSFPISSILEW
For assay [14], the target named is Fibroblast growth factor 2 (Homo sapiens) (UniProt P09038). The assay is described as follows: FGF2 binders on small-molecule microarrays, primary screen, biochemical, small-molecule microarray, 635/667 nm fluorescence (AID 1133). Particulars: small-molecule microarray binding, FGF2, fluorescence 635/667; higher = more signal.
Sequence of Fibroblast growth factor 2 (Homo sapiens) (P09038 whole entry, looked up): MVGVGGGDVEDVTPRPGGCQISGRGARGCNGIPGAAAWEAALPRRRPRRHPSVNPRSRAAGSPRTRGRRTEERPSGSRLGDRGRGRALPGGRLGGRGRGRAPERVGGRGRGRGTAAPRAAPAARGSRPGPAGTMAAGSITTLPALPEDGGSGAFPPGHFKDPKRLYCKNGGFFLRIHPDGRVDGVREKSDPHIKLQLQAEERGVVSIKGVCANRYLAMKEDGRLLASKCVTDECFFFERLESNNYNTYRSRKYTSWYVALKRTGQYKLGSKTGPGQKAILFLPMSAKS
Assay [15] is described as follows: mitochondrial membrane potential change in A549 cells, profiling panel, cell-based, JC-1 fluorescence, basal, 24 h, 100 nL (AID 1138).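 Note: A549 lung adenocarcinoma cells under basal conditions with no added stimulus; test concentration not given here.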 Particulars: higher = more signal.
Another assay concerns Lefty1. Kind of assay: Lefty1 binders on small-molecule microarrays, primary screen, biochemical, small-molecule microarray, 635/667 nm fluorescence (AID 1139). As to conditions: small-molecule microarray binding, fluorescence 635/667; higher = more signal.
Assay [16] has as its system wheat germ agglutinin (Triticum aestivum), Alexa647-labelled. The assay is described as follows: wheat germ agglutinin binders on compound microarrays, profiling panel, artefact control for SMM control-protein annotation, biochemical, small-molecule microarray, 635/667 nm fluorescence (AID 1140).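 Note: score merges 667 nm feature emission with signal to noise over triplicate slides.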 As to conditions: WGA-A647 binding, 635 nm fluorescence, higher = more signal.

Assay [17] deals with Luciferin 4-monooxygenase (Photinus pyralis) (UniProt P08659). The assay is described as follows: firefly luciferase enzyme inhibitors, primary screen, biochemical, luminescence, purified enzyme, 2006 set (AID 1141).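 Note: cell-free assay with purified firefly luciferase at 100 ng per well in PBS; test concentration not given here.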 As to conditions: SteadyGlo luminescence, 30 min, higher = more signal, called active from +8 up or from −8 down.
Sequence of Luciferin 4-monooxygenase (Photinus pyralis) (P08659 whole entry, looked up): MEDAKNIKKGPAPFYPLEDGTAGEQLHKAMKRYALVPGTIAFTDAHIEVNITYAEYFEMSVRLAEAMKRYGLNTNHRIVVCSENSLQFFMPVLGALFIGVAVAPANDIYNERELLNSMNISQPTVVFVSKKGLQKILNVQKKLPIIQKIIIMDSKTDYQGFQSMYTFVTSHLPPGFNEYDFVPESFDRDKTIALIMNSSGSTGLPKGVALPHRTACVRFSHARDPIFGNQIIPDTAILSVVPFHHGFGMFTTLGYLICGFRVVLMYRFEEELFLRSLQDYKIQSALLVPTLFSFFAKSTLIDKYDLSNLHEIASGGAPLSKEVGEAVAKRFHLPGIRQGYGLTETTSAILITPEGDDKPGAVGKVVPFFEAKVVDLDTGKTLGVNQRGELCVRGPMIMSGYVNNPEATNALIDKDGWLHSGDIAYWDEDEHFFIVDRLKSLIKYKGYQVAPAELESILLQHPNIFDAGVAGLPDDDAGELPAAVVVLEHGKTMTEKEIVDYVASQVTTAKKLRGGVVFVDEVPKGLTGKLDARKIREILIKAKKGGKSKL

Activity calls are given as the source filed them.

Take `C[C@@H]1CC[C@H]2C(=O)N3[C@@H](CC[C@@H](C)[C@@H]3c3ccc(Br)cc3)C(=O)N2[C@H]1c1ccc(Br)cc1`: the composite z-score with Albumin (Bos taurus) was 0.213; in [2], 0.0462; in assay [3] it was 0.224; in assay [4], -0.161; in assay [5], 0.246; in [6], -0.0873. In addition, the composite z-score in the assay with Sam68 (KHDRBS1) was 0.31; in assay [7] it was 0.391; in assay [8], 0.344; in assay [9] it was 0.0399; in [10] it was -0.0695; in assay [11] it was -0.104. In addition, the composite z-score is 0.122 in assay [12]; 0.301 in assay [13]; 0.13 in [14]; 0.52 with Lefty1; -0.0219 in assay [16]. Further, the composite Z-score in [1] is -0.119 (inactive). Also, the z-score in [15] was 1.48; in assay [17], -0.199 (inactive).
Take `CC(C)[C@@H](OCc1ccccc1)[C@H](C)C=NO[C@@H](C)c1cn([C@H](CO)Cc2ccccc2)nn1`: the composite z-score in the assay with Albumin (Bos taurus) is 0.449; in [2], 0.209; in assay [3], -0.146; in [4], -0.227; in assay [5], -0.205; in assay [6], -0.0074. Moreover, the composite z-score in the assay on Sam68 (KHDRBS1) is 0.706; in assay [7], 0.191; in assay [8], -0.36; in assay [9], 0.08; in assay [10], -0.147; in [11], -0.0232. For the same molecule, the composite z-score in assay [12] is -0.157; in [13] it was -0.0854; in assay [14] it was 0.346; in the assay on Lefty1, 0.249; in assay [16], 0.0578. Besides, in assay [1], the composite Z-score was -0.0527 (inactive). The figures for the z-score in assay [15] and in [17] were -1.02 and -0.197 (inactive), respectively.
For `COc1ccc(O[C@H]2C=C[C@@H](c3ccccc3)O[C@@H]2CO)cc1`, the composite z-score with Albumin (Bos taurus) is -0.311; in assay [2] it was 0.0762; in assay [3], -0.104; in [4] it was 0.131; in assay [5], -0.209; in assay [6] it was 0.0797. Moreover, the composite z-score with Sam68 (KHDRBS1) was -0.713; in assay [7] it was 0.495; in assay [8], 0.304; in assay [9], -0.457; in assay [10] it was -0.145; in assay [11], -0.363. Also, the composite z-score in assay [12] is -0.0957; in assay [13], 0.36; in [14], 0.363; in the assay on Lefty1, 0.479; in [16] it was -0.126. The composite Z-score in assay [1] is -0.0521 (inactive). Also, the figures for the z-score in assay [15] and in assay [17] were 0.319 and -0.162 (inactive), respectively.
Take `CC(=O)OC[C@H]1O[C@H](CC=NOC[C@@H](O)[C@H]2O[C@@H]3OC(C)(C)O[C@@H]3[C@H]2O)C=C[C@@H]1OC(C)=O`: the composite z-score with Albumin (Bos taurus) is 0.846; in assay [2], 0.116; in assay [3] it was -0.0934; in assay [4] it was 0.298; in assay [5] it was 0.548; in assay [6] it was 0.79. Moreover, the composite z-score in the assay with Sam68 (KHDRBS1) was determined as 0.883; in assay [7], 0.0166; in [8], 0.976; in assay [9], 0.638; in [10] it was 0.702; in assay [11], 0.15. For the same molecule, the composite z-score in assay [12] is 0.727; in assay [13], 0.209; in assay [14], 0.583; in the assay on Lefty1 it was 0.385; in assay [16], -0.0993. Further, the composite Z-score in assay [1] is 0.0765 (inactive). For the same molecule, the z-score in assay [15] was -0.325; in assay [17] it was 0.94 (inactive).
For the molecule `CC(C)=CCCC(C)=CCON=C1C[C@@H](O)[C@@H](O)[C@@H]2[C@@H]3C(=O)N([C@@H](C)c4ccccc4)C(=O)[C@@H]3CC[C@@H]12`, the composite z-score in the assay with Albumin (Bos taurus) was 0.0686; in assay [2], -0.0311; in [3], -0.0194; in [4] it was 0.043; in assay [5], 0.157; in [6], 0.0404. In addition, the composite z-score was determined as 0.121 in the assay with Sam68 (KHDRBS1); 1.04 in [7]; 0.6 in [8]; 0.509 in [9]; 0.499 in assay [10]; 0.276 in [11]. Also, the composite z-score in assay [12] came out at 0.297; in assay [13] it was 0.462; in assay [14] it was 0.58; in the assay with Lefty1, 0.6; in [16], 0.0833. For the same molecule, the composite Z-score in assay [1] was -0.283 (inactive). Also, the results for the z-score in [15] and in [17] were -0.569 and 0.391 (inactive), respectively.
